Shown are actives, neighbours in structure and some others; about 1% of the full set was active somewhere.
GALK inhibitor = inhibitors of human galactokinase; P51570; Purified GALK, Kinase-Glo residual ATP luminescence; Potency, µM (series often up to 57.5 µM), without a hit: at the highest dose activity change, negative = inhibition, actives largely listed as inhibitors; 270,000 tested, 0.007% active
Target sequence (P51570 whole entry, looked up): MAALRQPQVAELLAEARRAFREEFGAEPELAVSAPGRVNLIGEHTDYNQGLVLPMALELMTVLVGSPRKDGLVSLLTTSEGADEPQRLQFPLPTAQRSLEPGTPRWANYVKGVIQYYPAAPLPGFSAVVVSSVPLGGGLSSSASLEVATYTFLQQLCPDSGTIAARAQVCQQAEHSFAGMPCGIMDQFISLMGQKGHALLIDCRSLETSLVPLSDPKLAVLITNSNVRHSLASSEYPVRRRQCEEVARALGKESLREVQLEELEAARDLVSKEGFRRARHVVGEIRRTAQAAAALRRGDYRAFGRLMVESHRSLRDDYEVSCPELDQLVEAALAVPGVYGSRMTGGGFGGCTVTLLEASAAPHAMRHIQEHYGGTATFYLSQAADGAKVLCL
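Kinase-Glo Plus luminescence measured ATP left after a 1 h room-temperature reaction. The reaction used 5 nM GALK, 100 uM galactose and 35 uM ATP at pH 8.0 (20 mM HEPES, 5 mM MgCl2, 60 mM NaCl, 1 mM DTT, 0.01% BSA).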
TrxR1 inh = rat TrxR1 inhibition; O89049; recombinant rTrxR1, NADPH fluorescence consumption, selenite substrate; Potency, µM (doses to about 114 µM), for the others: top-dose activity change, negative = inhibition, usual class: inhibitors; 390,000 tested, 1% active; further: nearly all actives have a fitted effect of over 65% in size
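Rat TrxR1 (90 nM in the dispensed reagent) was pre-reduced with 400 uM NADPH for 5 min at room temperature, then incubated with compound for 15 min. After 400 uM selenite was added, NADPH fluorescence (Ex 340/Em 450 nm) was followed for 8 min.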
TrxR1 substrate = is turned over as a substrate by rat TrxR1 | purified TrxR1 substrate turnover, NADPH consumption readout | Potency, µM (series often up to 114 µM), without a hit: at the top dose activity change, negative = substrate turnover | 390,000 tested, 0.01% active; further: nearly all actives have a fitted effect of over 50% in size
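Rat TrxR1, dispensed at 90 nM, was prereduced with 400 uM NADPH (final) for 5 min at ~22 deg C, then incubated with compound 15 min before 400 uM selenite. A first-read NADPH fluorescence drop versus no-compound background flagged substrates.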
RGS4 inh = inhibitors of human regulator of G protein signaling 4 | P49798 | Transcreener GDP fluorescence polarization, RGS4-accelerated GTP hydrolysis | Potency, µM (doses to about 114 µM), inactives show at the top dose activity change, negative = inhibition, usual class: inhibitors | 390,000 tested, 0.039% active | AID 504845; further: nearly all actives have a fitted effect of over 75% in size
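MLSMR compounds (23 nl, pin-transferred) preincubated 10 min at room temperature with a 500nM (2x) first reagent, then RGS4 at 900nM (2x) plus Transcreener GDP mix added; fluorescence polarization (620/688 nm) read before and after 90 min at 30 °C.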
Eya2 phos inh = blocks the phosphatase activity of human Eya2 | Potency, µM (doses to about 76.9 µM), for inactives: at the highest dose activity, negative = inhibition, most hits filed as inhibitors | O00167 | 330,000 tested, 0.006% active | AID 488837 | recombinant Eya2, OMFP fluorescence dephosphorylation (OMFP is methylfluorescein phosphate)
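Eya2 protein (added as 0.2 uM solution) was preincubated with compound for 10 min at ambient temperature in 50 mM HEPES pH 7.5, 50 mM NaCl, 5 uM MgCl2, 0.05% BSA, 1 mM DTT. OMFP (added at 50 uM) then reacted 10 min; fluorescence read at 485/525 nm.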
USP2a inh = inhibitors of human ubiquitin-specific protease USP2a. 330,000 tested, 0.01% active. Potency, µM (highest dose often 38.3 µM), without a hit: at the top dose activity change, negative = inhibition, usual class: inhibitors. USP2 core, Ub-CHOP2 coupled fluorogenic reporter, 485/531;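 further: plate controls were DMSO wells for no effect and full inhibition by NEM control for full effect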
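Deubiquitinase activity read as fluorescence (485/531 nm) after Ub-CHOP2 cleavage activates the enterokinase reporter on its substrate; USP2 core 10nM, Ub-CHOP2 and substrate 25nM each, 30min compound preincubation then 60min RT; data normalized to NEM, curves fitted.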
* hit, by the source's call; [ ] = dose if it differs, or a comment. The call rests on the fitted dose curve; in most records, active means well fitted curve in the direction sought with a large enough effect; inconclusive means small, poorly fitted or top-dose-only effect, or another doubt; inactive means no such curve, though single readings can be large; an effect the other way counts as inactive or inconclusive. Unless noted, on the % scale 0 is the no-effect control and ±100 the full control effect; potency means the concentration at half of the fitted maximal effect.

What do the screens show for `Cc1nn(Cc2ccccc2)c(C)c1C=C1C(=O)NC(=O)NC1=O`?
GALK inhibitor: -0.1%; TrxR1 inh: 35.5µM*; TrxR1 substrate: -11.6%; RGS4 inh: inconclusive; Eya2 phos inh: -2.7%; USP2a inh: 1.9%

How did O=C(c1ccc2nc(-c3ccco3)c(-c3ccco3)nc2c1)N1CCC2(CC1)OCCO2 do in these assays?
GALK inhibitor: 1.2%; TrxR1 inh: 4.47µM*; TrxR1 substrate: 3.2%; RGS4 inh: -33.9%; Eya2 phos inh: 8.1%; USP2a inh: 1.0%

Results for CCN(CC)C(=O)c1c(C)[nH]c(=S)c(C#N)c1-c1ccco1 ?
GALK inhibitor: -3.4%; TrxR1 inh: inconclusive; TrxR1 substrate: 2.1%[57.1 µM]; RGS4 inh: inconclusive; Eya2 phos inh: 4.3%; USP2a inh: 2.6%

How did C/C(=N\NC(=O)c1ccccc1)c1c(O)n(Cc2ccccc2)c(=O)[nH]c1=O do in these assays?
TrxR1 inh: 3.7%[57.1 µM]; TrxR1 substrate: -1.8%[57.1 µM]; RGS4 inh: 7.4%; Eya2 phos inh: 9.3%; USP2a inh: 2.1%

Results for O=C1NC(=O)N(c2cccc(Cl)c2)C(=O)/C1=C\c1ccc(Sc2nc3ccccc3[nH]2)o1 ?
GALK inhibitor: 0.5%; TrxR1 inh: 8.91µM*; TrxR1 substrate: 5.5%; RGS4 inh: inconclusive; Eya2 phos inh: 3.0%; USP2a inh: 0.7%

How did C=CCN1C(=O)NC(=O)/C(=C/c2cnc(SC)nc2)C1=O do in these assays?
GALK inhibitor: -1.0%; TrxR1 inh: 14.1µM*; TrxR1 substrate: 9.5%[57.1 µM]; RGS4 inh: inconclusive; Eya2 phos inh: -29.4%; USP2a inh: 5.0%

Results for O=C(Oc1ccc([N+](=O)[O-])cc1)N1CCN(/[N+]([O-])=N/Oc2ccc([N+](=O)[O-])cc2[N+](=O)[O-])CC1 ?
TrxR1 inh: inconclusive; TrxR1 substrate: 5.7%

Results for COc1cc(/C=C/[N+](=O)[O-])ccc1O ?
TrxR1 inh: 3.16µM*; TrxR1 substrate: -8.2%; RGS4 inh: inconclusive; Eya2 phos inh: 6.8%; USP2a inh: 2.1%

Results for C=CCN1CCC23c4c5ccc(O)c4OC2/C(=N/N=C2\CCC4(O)C6Cc7ccc(O)c8c7C4(CCN6CC=C)C2O8)CCC3(O)C1C5 (stereo unspecified) ?
RGS4 inh: inactive

How did O=C1/C(=C\c2ccccc2)C[C@@]2(O)[C@H]3Cc4ccc(O)c5c4[C@@]2(CCN3CC2CC2)[C@@H]1O5 do in these assays?
RGS4 inh: inactive

Results for CN(C(=O)Cc1ccc(Cl)c(Cl)c1)[C@H](CN1CCCC1)c1ccccc1 ?
RGS4 inh: -30.0%[56.9 µM]

How did Cc1ccc(N2C(=O)/C(=C/c3ccc(CN(CCC#N)S(C)(=O)=O)o3)C(=O)NC2=S)cc1 do in these assays?
GALK inhibitor: -4.5%; TrxR1 inh: 10µM*; TrxR1 substrate: 2.2%; RGS4 inh: inconclusive; Eya2 phos inh: -2.7%; USP2a inh: 2.5%

How did O=C1NC(=O)N(CCC2=CCCCC2)C(=O)/C1=C\c1cccs1 do in these assays?
GALK inhibitor: -6.2%; TrxR1 inh: 7.08µM*; TrxR1 substrate: 2.4%; RGS4 inh: inconclusive; Eya2 phos inh: 3.6%; USP2a inh: -5.8%

How did Cc1cccc2c1=NC(=O)/C(=C/c1c(O)[nH]c(=O)[nH]c1=O)C=2 do in these assays?
GALK inhibitor: -0.7%; TrxR1 inh: inconclusive; TrxR1 substrate: 8.8%[57.1 µM]; RGS4 inh: inconclusive; Eya2 phos inh: -4.6%; USP2a inh: 5.4%

Results for NC(Cc1cc(O)c(O)cc1O)C(=O)O (stereo unspecified) ?
TrxR1 inh: 10.6µM*; TrxR1 substrate: 8.9%[57.1 µM]; RGS4 inh: 2.99µM*; Eya2 phos inh: -20.5%; USP2a inh: inconclusive

Bioassay records from PubChem BioAssay.
